The record followed here is PubChem BioAssay AID1671189 (National Center for Advancing Translational Sciences (NCATS), 2021).

Where “and” joins values, the source holds several entries; their conditions need not be identical. Equal values may be shown once. About 70 (6%) of roughly 1,100 compounds were called active. Roughly 22% stayed inconclusive and do not appear here. This excerpt belongs to a sample that is enriched for actives. A number with no mark means an inactive call. Calls come from the whole dose curve; as a rule, active = well fitted curve in the direction sought with a large enough effect; inconclusive = small, poorly fitted or top-dose-only effect, or another doubt; inactive = no such curve, though single readings can be large or run the other way.
% is set by controls: 0 for no effect and ±100 for the full control effect; potency is the fitted concentration of half-maximal effect.

In the experiment the target is Polyunsaturated fatty acid lipoxygenase ALOX12 (Homo sapiens) (UniProt P18054). The experiment in a line: Confirmatory qHTS assay for inhibitors of human arachidonate 12S-lipoxygenase (ALOX12): Round 2. Particulars: purified human 12-LOX, xylenol orange absorbance; series mostly up to 125 µM; activity change, negative = inhibition: at the top concentration. The source says: Assay Provider: Theodore R. Holman Ph.D. University of California, Santa Cruz, California Human lipoxygenase 12hLO is a member of the closely related lipoxygenase family of enzymes which catalyze the site-specific oxidation of arachidonic acid to various hormone precursor molecules and as such is a candidate for drug development in a variety of disease areas, such as cancer and inflammation. Inhibition of 12hLO activity was screened by utilizing arachidonic acid as a substrate. The extent of hydroperoxide product formation was measured by a secondary chromogenic reaction in which xylenol orange (XO, Sigma-Aldrich, cat. number 39,818-7) reacts with the ferric ions produced from the reaction between the hydroperoxide and ferrous ions. The Fe (III)-XO complex is characterized with red-shifted absorbance at 560 nm. A purified preparation of human 12hLO was supplied by Dr. Holman laboratory, University of California, Santa Cruz.
Polyunsaturated fatty acid lipoxygenase ALOX12 (Homo sapiens), sequence (P18054 whole entry, looked up): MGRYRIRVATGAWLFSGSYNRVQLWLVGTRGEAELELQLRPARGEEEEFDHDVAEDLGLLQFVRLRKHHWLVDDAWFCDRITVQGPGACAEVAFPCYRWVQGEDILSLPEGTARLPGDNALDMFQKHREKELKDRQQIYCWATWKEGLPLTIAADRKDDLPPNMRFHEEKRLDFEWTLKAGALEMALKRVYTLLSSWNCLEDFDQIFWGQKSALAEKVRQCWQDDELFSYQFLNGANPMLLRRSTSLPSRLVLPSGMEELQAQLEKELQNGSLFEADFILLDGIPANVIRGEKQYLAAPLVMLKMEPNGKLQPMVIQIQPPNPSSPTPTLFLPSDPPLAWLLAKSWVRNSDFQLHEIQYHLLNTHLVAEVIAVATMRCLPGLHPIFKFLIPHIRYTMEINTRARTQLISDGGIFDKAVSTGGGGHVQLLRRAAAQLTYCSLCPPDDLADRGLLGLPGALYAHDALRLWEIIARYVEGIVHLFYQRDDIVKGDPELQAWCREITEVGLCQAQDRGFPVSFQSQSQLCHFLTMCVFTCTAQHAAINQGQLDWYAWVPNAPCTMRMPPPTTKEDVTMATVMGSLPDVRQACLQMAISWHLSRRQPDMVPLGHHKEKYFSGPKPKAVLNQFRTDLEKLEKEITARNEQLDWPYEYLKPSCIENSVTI
PROTOCOL TABLE SEQUENCE No. (e.g., 1, 2, 3, etc.); […] (e.g., Cells, Incubation, Reagent, etc.); VALUE; DESCRIPTION 1; Enzyme; 3 uL; 150 nM 12hLO enzyme solution dispensed in 1536-well Greiner black, clear bottom plates. 2; Compound; 23 nL; compounds and controls were added. 3; Incubate; 15 min; room temperature. 4; Substrate; 1 uL; 40 uM arachidonic acid (final concentration). 5; Incubate; 30 min; room temperature. 6; Reagent; 4 uL; Fe-XO solution was added to each well. 7; Incubation; 30 min; room temperature 8; Detector; absorbance; Read 1 at 405 nm absorbance using ViewLux (PerkinElmer) CCD imager. 9; Detector; absorbance; Read 2 at 573 nm absorbance using ViewLux (PerkinElmer) CCD imager. NOTES (numbers refer to sequence above) 1; 150 nM 12hLO (final concentration) in buffer solution (25 mM Hepes, 0.01% Triton X-100, pH 7.0) was dispensed in columns 1, 2, 5-48. Column 1 is neutral (100% activity). Buffer only was dispensed in columns 3 and 4 as no enzyme negative controls. The plates were covered with metal lids with gas-exchange holes. 2; Compounds were pin transferred via a Kalypsys Pin Tool (Wako USA) in column 5 - 48. Control compound was transferred in column 2, titration of nordihydroguaiaretic acid (NDGA, Sigma-Aldrich, N5023) with top concentration of 20 mM in DMSO then 1:3 dilution in duplicate. Dilution factor of 23 nL into 4 uL final assay volume. 3; Covered assay plates were incubated for 15 min at room temperature. 4; Substrate was added to start the reaction; 40 uM arachidonic acid (Sigma-Aldrich, St. Louis, MO) was dispensed throughout the plate. 6; Chromogenic detection reagent solution (divalent iron/xylenol orange, Fe-XO) was added to each well: 200 uM xylenol orange, 300 uM ferrous ammonium sulfate prepared freshly in 50 mM sulfuric acid. 8, 9; Two absorbance readouts were obtained at 405 nm and at 573 nm using a ViewLux high-throughput CCD plate imager (PerkinElmer). The 573 to 405 (Read 2 / Read 1) absorbance ratio was used to compute reaction progress.
As to `CCOCCCNc1ncnc2c1CN(C1CCCNCC1)C(=O)CN2C` (stereo not drawn), the “activity change, negative = inhibition” value is -3.49%.
For the compound `Cc1ccc(CN2CCc3oc(C)c(C(=O)N4CCSCC4)c3C2)cc1`, the “activity change, negative = inhibition” value was -4.93% [at 64.5 µM].
As for `COc1ccc(CN2Cc3[nH]cnc3C[C@H]2c2nc(-c3ccncc3)no2)cc1`, the “activity change, negative = inhibition” value is 30.2%.
As for `Cn1nc(C2CCCNC2)c2c(C(=O)NCC(F)(F)F)cc(C3CC3)nc21` (stereo not drawn), the “activity change, negative = inhibition” value is -21.6%.
With `CN1CCC2(Cc3ccccc3CN(C(=O)Cc3cccc(Cl)c3)C2)C1` (stereo not drawn), the “activity change, negative = inhibition” value was -13.9%.
On to `CNC(C)c1cccc(OC)c1` (stereo not drawn), for which the “activity change, negative = inhibition” value was -2.95% [at 233 µM].
Consider `CNCc1ccccc1OC(F)(F)F`, for which the “activity change, negative = inhibition” value is -3.02%.
As for `CC(=O)N1Cc2ccccc2CC2(CCN(Cc3ccncc3)C2)C1` (stereo not drawn), the “activity change, negative = inhibition” value is -13.8%.
As to `CC(=O)Nc1ccc(CN2CCC(c3nc4ccc(C)cc4c(=O)[nH]3)CC2)cc1`, the “activity change, negative = inhibition” value is -13.7%.
Consider `Cc1nc(N2CCC(C(=O)NCc3ccc(C(C)C)cc3)CC2)cc(C(F)(F)F)n1`, for which the “activity change, negative = inhibition” value is -13.4% [at 64.5 µM].
`O=C1NCc2ccccc2CC12CCN(Cc1ccc(F)c(Cl)c1)CC2`: the “activity change, negative = inhibition” value is -23.5%.
Consider `COc1ccc(N2CC3CCC(C2)N3C(=O)c2ccc3c(c2)OCO3)cc1`, for which the “activity change, negative = inhibition” value is -19.9%.
On to `CN1CC(=O)N(C2CCCNCC2)Cc2c(NCC3CC3)ncnc21` (stereo not drawn), for which the “activity change, negative = inhibition” value is -7.12%.
Still for that read-out and setting: as for `C1CNCC(c2nc(C3CCOCC3)no2)C1` (stereo not drawn), the figure is -7.31% [at 64.5 µM].
Take `COc1cccc(CC(=O)N2CC(CO)C3(CCNCC3)C2)c1` (stereo not drawn): the “activity change, negative = inhibition” value is -11.8% [at 64.5 µM].
On the same count and under the same terms, with `CN1CC(=O)N(C2CCNCC2)Cc2c1ncnc2N1CCc2ccccc2C1` the figure was -19%; with `COc1ccc(N2CC3CCC(C2)N3C(C)=O)cc1`, -16.6%.
On to `O=C(c1ccc(Cl)cc1)N1CC2(CCCN(Cc3ccccn3)C2)Cc2ccccc21` (stereo not drawn), for which the “activity change, negative = inhibition” value is -27.8%.
Still for that read-out and setting: as for `CCNC(=O)N[C@@H]1C=C[C@@H](c2c(C)nn(-c3ccc(OC)cc3)c2C)C1`, the figure is 2.01% [at 64.5 µM].
On to `CC(=O)NC(c1cccs1)c1cc(Cl)c2cccnc2c1O` (stereo not drawn), for which the Potency was 3.06 µM (active).
As to `COc1ccc(CN2CCCC23Cc2ccccc2CNC3=O)c(O)c1` (stereo not drawn), the “activity change, negative = inhibition” value was -17.5%.
Turning to `O=[S+]([O-])(Nc1ccc(N2CCNCC2)cc1)c1ccc(NCc2ccc(Cl)cc2O)cc1`, the Potency was 21.7 µM (active).
Regarding `CCOCCNc1ncnc2c1CN(C1CCNCC1)C(=O)CN2C`, the “activity change, negative = inhibition” value is -10.1%.
Turning to `O=C1NCc2ccccc2CC12CCN(Cc1cccc(Br)c1)C2` (stereo not drawn), the “activity change, negative = inhibition” value was -17.3%.
With `O=C(NC1CCCCC1)N1Cc2[nH]cnc2C[C@H]1c1nc(-c2cccc([N+](=O)[O-])c2)no1`, the Potency is 6.31 µM (active).
Regarding `O=C1NCc2ccccc2CC12CCN(Cc1c(F)cccc1F)C2` (stereo not drawn), the “activity change, negative = inhibition” value was -25.4%.
The same measure, in the same setting: with `Cn1nc(C2CCCN2)c2c(C(=O)NCc3cccs3)cc(C3CC3)nc21` (stereo not drawn) the figure was -15.3%.
Turning to `O=C(Nc1ccccc1)O[C@@H]1CO[C@H]2[C@@H]1OC[C@@H]2n1nnnc1SCc1ccco1`, the “activity change, negative = inhibition” value was -10.7% [at 64.5 µM].
As to `O=C1CCN(C(=O)[C@@H]2CCCN2Cc2ccc(C(F)(F)F)cc2)CCCCCCN1`, the “activity change, negative = inhibition” value is 0.301% [at 64.5 µM].
As for `O=C(NCc1ccncc1)c1cc(C2CC2)nc2c1c(C1CCCN1)nn2-c1ccccc1` (stereo not drawn), the “activity change, negative = inhibition” value is -24.4%.
For `CCC(=O)NC(c1cc(Cl)c2cccnc2c1O)C1CC1` (stereo not drawn), the Potency was 12.2 µM (active).
Regarding `CSc1ccc(-c2ccc(C=O)cc2)cc1`, the “activity change, negative = inhibition” value is -29.7% [at 233 µM].
For `OCC1CN(c2ncccn2)CC12CCN(Cc1cccc3[nH]ccc13)CC2` (stereo not drawn), the “activity change, negative = inhibition” value is -5.1% [at 64.5 µM].
For `O=C(Nc1ccc(-c2cccc(F)c2)cc1)C1CCCN1Cc1cnc[nH]1` (stereo not drawn), the “activity change, negative = inhibition” value was 13.7% [at 64.5 µM].
Consider `CCOC(=O)N1CCC(N2CCCC(CCC(=O)Nc3ccc(OC)c(Cl)c3)C2)CC1` (stereo not drawn), for which the Potency was 12.6 µM (active).
`Cc1noc(C)c1C(=O)N1Cc2ccccc2CC2(CCCN(CC3CCNC3)C2)C1` (stereo not drawn): the “activity change, negative = inhibition” value was -14.1%.
Still for that read-out and setting: as for `CCOC(=O)c1c(NC(=O)CSc2nnnn2-c2ccc(OC)cc2)sc(C)c1C`, the figure is -14.4% [at 64.5 µM]; as for `COc1cccc(N2C(=O)NC(=NC3CCCC3)C23CCCN(CC2CC2)C3)c1` (stereo not drawn), -17.4%; as for `Cc1cc(C)cc(-c2ccc(CN3CCCC(c4nc5ccc(F)cc5c(=O)[nH]4)C3)cc2)c1` (stereo not drawn), -20.9%.
Take `Cc1ccc(-c2cc(-c3ccc(C)o3)nc(N)c2C#N)cc1`: the Potency is 3.06 µM (active).
Turning to `CCC(=O)NC(c1cccs1)c1cc(Cl)c2cccnc2c1O` (stereo not drawn), the Potency is 1.93 µM (active) and 4.85 µM (active) and 2.43 µM (active).
Still for that read-out and setting: with `O=C1NCc2ccccc2CC12CCN(Cc1ccc(Br)cc1)C2` (stereo not drawn) the figure was 17.5 µM (active).
Regarding `CCCCNc1oc(-c2cccc3ccccc23)nc1C#N`, the Potency was 19.3 µM (active).
As for `Cc1ccc(CN2CCC3(CC2)Cc2ccccc2CNC3=O)cc1C`, the “activity change, negative = inhibition” value was -18.2%.
Still for that read-out and setting: with `Nc1ccccc1CN1CCCC2(Cc3ccccc3CNC2=O)C1` (stereo not drawn) the figure was -0.411%.
For the compound `O=C(O)c1ccc(-c2cnccn2)cc1`, the “activity change, negative = inhibition” value is -16.6% [at 233 µM].
Take `CC(=O)N1CC2(CCCN(CC3CCCCC3)C2)Cc2ccccc21` (stereo not drawn): the “activity change, negative = inhibition” value is -4.35%.
For `Cc1cccc(-c2cnc3n[nH]c(-c4ccc5c(c4)OCO5)c3n2)c1`, the “activity change, negative = inhibition” value is -11.5% [at 64.5 µM].
With `O=[S+]([O-])(Nc1ccc(N2CCNCC2)cc1)c1ccc(NCc2ccc(Br)cc2O)cc1`, the Potency is 21.7 µM (active).
Consider `NCc1cccc(-c2cc(C(F)(F)F)ccc2Cl)c1`, for which the “activity change, negative = inhibition” value was -40.7%.
Same read-out and setting: with `COc1ccc(C(=O)N2CC(Oc3ccc4c(c3)OCO4)C2)cc1` the figure was -21.1%.
`O=c1n(-c2cccc(Cl)c2)nc2n1CCN([S+](=O)([O-])c1cccs1)C2`: the “activity change, negative = inhibition” value was -15.3%.
Take `CCCC(=O)N1Cc2ccccc2CC2(CCN(Cc3ccc(O)cc3)C2)C1` (stereo not drawn): the “activity change, negative = inhibition” value was -12.5%.
